PubChem BioAssay (NCI)
About 83,000 compounds went through this panel and 20% of them were active in at least one assay; those are over-represented in the sample as a whole.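 For each line, cells grew in 96-well plates with the test compound present at a single concentration for 48 hours.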 The source made the active and inactive calls. How the source made its calls: active means growth percent below 10; inactive means the rest.

Each compound was assayed on A549/ATCC NSCLC (assay: NCI-60 one-dose screen, 48 h (100 = growth as untreated, 0 = no growth, -100 = all killed)). Details: 10 µM unless noted.
For `O=C(N/N=C/c1occc1Br)c1[nH]c2ccc(Br)cc2c1-c1ccccc1`, the growth was -41.7% (active).
In the case of `Cn1cc(-c2cc(N)n3nc(-c4c[nH]c5ccccc45)cc3n2)c2cc(Br)ccc21`, the growth is reported as -50% (active).
`Cc1ccc2c(c1)/C(=C/C(=O)c1cc3ccccc3oc1=O)C(=O)N2` was tested, and the growth was 89.5% (inactive).

The compounds below were run on 786-0 renal in the same assay as above. Details: 10 µM unless noted.
`COc1cc(CNC(=O)C[C@H](C)CCC=C(C)C)ccc1OCc1cn(-c2ccc(Br)cc2)nn1` was tested, and the growth was 68.7% (inactive).
`N#CC1=C(c2cccs2)Nc2c(c(-c3ccccc3)nn2-c2ccccc2)C12C(=O)Nc1ccccc12` (stereo not drawn) was tested, and the growth was 1.25% (active).
In the case of `N#Cc1c(-c2ccc(F)cc2)nc(SCc2ccc(F)cc2)nc1N1CCNCC1`, the growth is reported as -79.1% (active).
`COc1cc(NC(=O)CSc2nnc(-c3ccc(-c4nc5ccc(Cl)cc5[nH]4)cc3)o2)cc(OC)c1OC` was tested, and the growth was 56.7% (inactive).
With `CN(C)c1nc(NCCNS(=O)(=O)c2ccc(C(=O)/C=C/c3ccc(C(F)(F)F)cc3)cc2)nc(N2CCOCC2)n1` the growth was -85.1% (active).
With `COc1cc(CNC(=O)C[C@H](C)CCC=C(C)C)ccc1OCc1cn(-c2ccc(Cl)cc2Cl)nn1` the growth was 38.9% (inactive).
With `O=C(N=Nc1c(O)[nH]c2ccc(Cl)cc12)c1ccc2nc(-c3ccc(Cl)cc3)[nH]c2c1` the growth was -72.6% (active).
For `CC1=C(C(=O)OCc2ccccc2)C(c2ccc(N(C)C)cc2)n2c(nc3ccccc32)N1` (stereo not drawn), the growth was 90.6% (inactive).
With `Cn1cc(-c2cc(N)n3nc(-c4c[nH]c5ccc(F)cc45)cc3n2)c2cc(Br)cnc21` the growth was 44.4% (inactive).
With `CCCCC[C@@H]1C/C=C(\C)[C@@H](O)C(C)(C)C(=O)[C@@H](C)/C=C(\C)[C@@H]2C[C@H](O)C[C@](O)(CC(=O)O1)O2` the growth was 65.8% (inactive).
